From PubChem
PI4K2A block = qHTS for small molecular inhibitors of PI4K2A | activity change, negative = inhibition, % at 76.9 µM | 420,000 compounds, 0.13% hits | purified PI4K2A, ADP-Glo luminescence, 1 h; stronger effect = lower value; in the data active = activity change below about -50%; inconclusive = mostly about -30% to -49%
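Compounds are screened against recombinant PI4K2A using PI as substrate and ATP, the latter dispensed at 300 microM. Reactions run one hour at ambient temperature before ADP-Glo detection; full inhibition defined by wells lacking enzyme.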
CtBP-E1A inh = qHTS Assay for Inhibitors of the CtBP/E1A Interaction. CtBP / adenovirus E1A interaction (AlphaScreen). AlphaScreen GST-E1A/His-CtBP binding, 1536-well; stronger effect = lower value. activity change, % (concentration not given with the values). 340,000 compounds, 0.49% hits
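Homogeneous bead-based format: GST-tagged E1A captured on glutathione donor beads, His-tagged CtBP on nickel acceptor beads; compounds precede bead addition by 2 h at 37 °C.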
Six1-Eya2 inh = qHTS Assay for Inhibitors of the Six1/Eya2 Interaction; Homeobox protein SIX1 (Homo sapiens) + Protein phosphatase EYA2 (Homo sapiens), …; AlphaScreen GST-Six1/His-Eya2 binding, biochemical; stronger effect = lower value; activity change, % (concentration not given with the values); 360,000 compounds, 0.56% hits; AID 651725, 2012
Target sequence (O00167 whole entry, looked up): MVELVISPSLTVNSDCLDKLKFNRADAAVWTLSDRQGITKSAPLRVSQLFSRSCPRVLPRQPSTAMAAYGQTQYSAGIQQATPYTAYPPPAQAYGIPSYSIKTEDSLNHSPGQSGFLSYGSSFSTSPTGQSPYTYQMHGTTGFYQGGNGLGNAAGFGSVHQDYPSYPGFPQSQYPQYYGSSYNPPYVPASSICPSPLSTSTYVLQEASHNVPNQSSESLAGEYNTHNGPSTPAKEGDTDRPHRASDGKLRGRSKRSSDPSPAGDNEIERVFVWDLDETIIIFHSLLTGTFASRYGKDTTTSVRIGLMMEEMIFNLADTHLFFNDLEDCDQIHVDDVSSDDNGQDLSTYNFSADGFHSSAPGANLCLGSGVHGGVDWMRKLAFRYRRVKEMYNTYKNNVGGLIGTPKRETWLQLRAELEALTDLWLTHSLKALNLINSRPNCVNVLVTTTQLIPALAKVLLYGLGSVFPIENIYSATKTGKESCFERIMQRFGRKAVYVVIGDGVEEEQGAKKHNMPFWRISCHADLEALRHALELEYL
Target sequence (Q15475 whole entry, looked up): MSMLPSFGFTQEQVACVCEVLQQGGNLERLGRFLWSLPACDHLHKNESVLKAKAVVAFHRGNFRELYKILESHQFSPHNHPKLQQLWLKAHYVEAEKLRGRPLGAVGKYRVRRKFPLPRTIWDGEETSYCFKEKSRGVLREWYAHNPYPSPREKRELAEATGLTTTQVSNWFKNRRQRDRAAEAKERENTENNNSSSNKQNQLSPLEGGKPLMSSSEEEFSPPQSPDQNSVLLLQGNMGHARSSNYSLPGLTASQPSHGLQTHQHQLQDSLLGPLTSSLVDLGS
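AlphaScreen with GST-Six1 and His-Eya2 (5X mix: 250 nM and 500 nM), glutathione donor and nickel acceptor beads; buffer 50 mM Tris pH 8.0, 300 mM NaCl, 1 mM TCEP; 1 h at 37 C in the dark.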
PI5P4K alpha inh = qHTS for Inhibitors of phosphatidylinositol 5-phosphate 4-kinase (PI5P4K) | Phosphatidylinositol 5-phosphate 4-kinase type-2 alpha (Homo sapiens), P48426 | PI5P4Kalpha enzyme, ADP-Glo luminescence, 60 min; stronger effect = lower value | AID 652105, 2013 | 330,000 compounds, 1.2% hits | max response, %; active = max response of -50% or lower; inconclusive = between -30% and -50%; inactive = -30% or higher; note: value at the top dose of about 77 µM
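Luminescence from ADP-Glo served as readout of PI5P4Kalpha activity in a qHTS format. Reaction: enzyme, substrate, compound, ATP at 5 microM final, 60 min at RT.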
Akt phos inh = HTS Assay for Inhibitors of Akt Phophorylation: Primary Screen; Neuro2A IGF-stimulated pAkt S473 HTRF, 20 min; stronger effect = lower value; activity change, % for hits at 50 µM; 360,000 compounds, 0.32% hits; in the data active = activity change below about -80%; inconclusive = mostly about -51% to -80%
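Neuro2A cells in DMEM with 0.5% FBS, overnight at 37 deg C, given compound at single 50 µM final, then IGF (6 nM final) for 20 min at 37 deg C. Lysed; phospho-Akt Ser473 by HTRF after 24 h, 665/615 ratio.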
Large screens that a line does not name were inactive; ! = not confirmed by another sample. Most compounds without a hit are left out; they make up all but 1.8% or so of the library. Cut-off read from the data, not from the text of the source, unless noted: active = activity change below about -65%; inconclusive = mostly about -30% to -63%; inactive = weaker than that.

CCOc1ccccc1Nc1nc2c(S(=O)(=O)c3ccc(C)cc3)nnn2c2ccsc12	none (no result: CtBP-E1A inh, Six1-Eya2 inh, PI5P4K alpha inh, Akt phos inh)
O=C1CSC(=S)N1N=Cc1ccc(Cl)s1	CtBP-E1A inh inconclusive, Six1-Eya2 inh inconclusive, PI5P4K alpha inh -54.8
Cc1c(Cl)cccc1N1C(=O)CC(NNC(=O)c2cccs2)C1=O (stereo unspecified)	none
c1ccc(-n2nnc3ccccc32)cc1	none
COc1cccc(-n2nc(C(C)=O)c(=O)[nH]c2=O)c1	none
S=C(NC1CCCCC1)N1CCc2ccccc2C1	none
Cc1ccc(NS(=O)(=O)c2ccc3c(c2)[C@H]2C=CC[C@H]2[C@@H](c2ccc(F)cc2)N3)cc1C	none (no result: CtBP-E1A inh, Six1-Eya2 inh, PI5P4K alpha inh, Akt phos inh)
COc1cccc(/C=N/NC(=O)C(=O)NCc2ccco2)c1OC	none
CC(=O)c1c(C)[nH]c(C(=O)NCCc2ccccc2)c1C	Akt phos inh -117%
Cc1cc(C)c(C(=O)COC(=O)Cn2cnnn2)cc1C	none (no result: PI5P4K alpha inh)
O=C1C=C(Nc2ccccc2O)c2ccccc2C1=O	PI4K2A block inconclusive, Six1-Eya2 inh inconclusive
O=c1[nH]n2c(=O)c3c([nH]c2c1N=Nc1cccc(C(F)(F)F)c1)CCCC3	Six1-Eya2 inh inconclusive
O=S(=O)(c1ccc(Cl)cc1)N1CCC(N2CCCCCC2)CC1	Akt phos inh -118.6%
COc1cccc2c1cc1c(=O)n(CC(=O)NCCCc3ccccc3)nc(C)n12	none (no result: CtBP-E1A inh)
COc1ccc(-c2nc(-c3ccccc3)c(-c3cccs3)[nH]2)cc1OC	Six1-Eya2 inh inconclusive (no result: PI5P4K alpha inh)
Nc1ncnc(Oc2cccc3cccnc23)c1[N+](=O)[O-]	Six1-Eya2 inh -66.6
N[C@@H](Cc1ccc(O)c(O)c1)C(=O)O	Six1-Eya2 inh inconclusive
C(=C\n1nnc2ccccc21)/c1ccc[nH]1	PI5P4K alpha inh -77
O=C(/C=C/c1ccccc1)Nc1cccc(C(=O)O)c1	none (no result: CtBP-E1A inh)
CCOC(=O)CSc1ncnc2c1cnn2-c1ccc(C)cc1	none
O=C(C/C=N/OCc1ccc(F)cc1Cl)c1cnc(-c2ccccc2)s1	Akt phos inh -96.9%
Cc1cccc(NC(=O)CCCN2C(=O)c3ccccc3C2=O)n1	Akt phos inh -111%
Cc1ccc(S(=O)(=O)CCc2nc3ccccc3s2)cc1	Akt phos inh -100.8%
CCOc1ccc(OCc2ccc(C(=O)N/N=C(\C)c3ccccn3)cc2)cc1	CtBP-E1A inh inconclusive, Six1-Eya2 inh inconclusive
Cc1cc(C)cc(NC(=O)c2cc(S(=O)(=O)N3CCCC3)cn2C)c1	none
COc1cccc(C=C2Cc3ccccc3C2=O)c1	none
O=C(CSc1n[nH]c(-c2ccccn2)n1)Nc1ccc(Cl)cc1	CtBP-E1A inh -92, Six1-Eya2 inh -91
O=C(NN=C1CCC(=NNC(=O)c2ccccn2)CC1)c1ccccn1	CtBP-E1A inh -75, Six1-Eya2 inh -67
O=C(N/N=C/C(Cl)=C/c1ccc([N+](=O)[O-])cc1)C(=O)Nc1ccccc1C(=O)O	CtBP-E1A inh -92, PI5P4K alpha inh -50
O=C1Nc2ccccc2N(O)N1c1cc(-c2cccc(Cl)c2)no1	none (no result: PI5P4K alpha inh)
Cc1nc(-c2ccc(C(=O)N3CCOCC3)cc2)cs1	none
Cc1[nH]c(=O)[nH]c(=O)c1S(=O)(=O)N1CCCC(C(=O)N2CCN(c3ccccc3Cl)CC2)C1 (stereo unspecified)	Akt phos inh -124.4%
O=C1C=C(NCc2ccccc2)c2ccccc2C1=O	PI4K2A block -64, Six1-Eya2 inh inconclusive
COC(=O)c1ccc(OC(=O)CCN2C(=O)C3C4c5ccccc5C(c5ccccc54)C3C2=O)cc1 (stereo unspecified)	none
Cc1ccccc1NC(=O)NC1(C(=O)N2CCC(C(N)=O)CC2)CCCCC1	none
CC1=C(C(=O)OCc2ccccc2)C(c2ccc3c(c2)OCO3)NC(=O)N1CCCC(=O)O (stereo unspecified)	PI5P4K alpha inh -78
Cn1c(=O)[nH]c(Nc2ccccc2)c([N+](=O)[O-])c1=O	PI5P4K alpha inh -58
COc1cc(/C=C2\SC(=S)N(NS(=O)(=O)c3ccccc3)C2=O)ccc1O	PI5P4K alpha inh -60.6 (no result: CtBP-E1A inh)
Cn1c2ccccc2c2cc(/C=N/NC(=O)c3cc(O)ccc3O)ccc21	CtBP-E1A inh inconclusive, Six1-Eya2 inh -69, PI5P4K alpha inh -90
Cc1nc(SC(C(=O)c2ccccc2)c2ccccc2)n[nH]1 (stereo unspecified)	none (no result: PI5P4K alpha inh)
O=S(=O)(c1ccc(Cl)cc1)N(CCCN1CCOCC1)Cc1cccs1	none (no result: CtBP-E1A inh)
COc1cc(OC)c([N+](=O)[O-])cc1/C=N/NC(=O)c1ccncc1	none (no result: CtBP-E1A inh)
O=C(CC(NCc1ccccn1)C(=O)O)Nc1ccccc1Cl (stereo unspecified)	PI4K2A block inconclusive, CtBP-E1A inh -88.7, Six1-Eya2 inh -90.8
CN1CCN(C(=O)C(=O)Nc2c3c(nn2-c2ccc(Cl)cc2)CSC3)CC1	none (no result: CtBP-E1A inh, Six1-Eya2 inh, PI5P4K alpha inh, Akt phos inh)
Cc1nc(-c2ccc(C(=O)Nc3ccccc3F)cc2)cs1	PI4K2A block -60
CN1CCN(C(=S)C(=O)Nc2ccc(Br)cc2)CC1	PI5P4K alpha inh -56
Cc1ccc2nc(-c3ccccn3)c(Nc3ccccc3C)n2c1	CtBP-E1A inh -91, Six1-Eya2 inh inconclusive
Cc1ccc(O)c(NC(=O)c2ccc3c(c2)C(=O)N(CC(C)C)C3=O)c1	none
O=C(O)c1cccc(NC(=O)c2ccc3c(c2)C(=O)N(Cc2ccco2)C3=O)c1	none
CSCCC(NC(=O)OCc1ccccc1)C(=O)O (stereo unspecified)	Akt phos inh -104%
Cc1ccc2c(CN3CCCc4ccccc43)cc(=O)oc2c1C	Akt phos inh inconclusive
CCc1nc(NCCCn2ccnc2)c2oc3ccccc3c2n1	none
N[C@@H](Cc1cc(I)c(Oc2ccc(O)c(I)c2)c(I)c1)C(=O)O	PI5P4K alpha inh -82!
Cc1ccc(C(O)CN2C3=NCCCN3c3ccccc32)cc1 (stereo unspecified)	none (no result: PI5P4K alpha inh)
CC1=NN(c2ccccc2)C(=O)/C1=C/c1ccc(Cl)cc1	PI4K2A block inconclusive (no result: CtBP-E1A inh)
COc1ccc(CCNc2nc(-c3ccccn3)cs2)cc1OC	Six1-Eya2 inh -79 (no result: CtBP-E1A inh)
COc1cc(OC)nc(NC(=O)NS(=O)(=O)c2ccccc2Cl)n1	none
Nc1cccc2c1C(=O)N(C(=O)/C=C/c1ccc(F)cc1)C2=O	CtBP-E1A inh -65.3
COc1ccc2nc(Nc3nc(CSc4nnnn4-c4ccccc4)cc(=O)[nH]3)nc(C)c2c1	Akt phos inh -120%
O=S1(=O)Nc2c(ccc3cccnc23)-c2ccccc21	CtBP-E1A inh -89, Six1-Eya2 inh -91 (no result: PI5P4K alpha inh)
